Structures are written as SMILES. Inconclusive results are not listed. Values without a mark were called inactive. Activity calls are given as the source filed them. The call rests on the fitted dose curve; in most records, active means well fitted inhibition curve with a large enough effect; inconclusive means small, poorly fitted or top-dose-only effect; inactive means flat fitted curve, though single readings scatter.

Consider 19 molecules from PubChem BioAssay (NCATS).

A short description of experiment [1]: Drug repurposing screens with cells derived from glioblastoma tumor samples (AID 1345199). Further: nearly all actives have a fitted effect of over 40% in size. Particulars: GBM patient neurospheres viability, ATP luminescence, 48 h. The method, boiled down: (§1)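 Primary testing used CD133+ neurospheres from four GBM patients, seven concentrations, 48 h exposure and ATP-based viability; confirmation added three slower-growing patient lines.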

In a further experiment the test system is astro (control astrocytes). The description is as above. As to conditions: viability, ATP luminescence, 48 h; series mostly up to 45.9 µM. The method, boiled down: as §1
The mark [2] stands for this setting: at 45.9 µM (top of the series), tumour line B.
Setting [3] is: at 45.9 µM (top of the series), tumour line D.
Where [4] appears, read: at 46 µM (top of the series), tumour line A.
Where [5] appears, read: at 46.1 µM (top of the series), tumour line C.
[6] abbreviates: at 20 µM (top of the series), tumour line C.
The mark [7] stands for this setting: at 21.2 µM (top of the series), tumour line B.
The mark [8] stands for this setting: at 21.2 µM (top of the series), tumour line D.
[9] abbreviates: at 21.3 µM (top of the series), tumour line A.
On the % scale 0 is the no-effect control and ±100 the full control effect; potency means the concentration at half of the fitted maximal effect.

For the molecule `O.O.O.O.O.O.O.O=S(=O)([O-])[O-].[Co+2]`, the activity, negative = cell killing in experiment [1] (setting [2]) was -22.6%; in experiment [1] (setting [3]) it was 15.1%; in experiment [1] (setting [4]), -23.8%; in experiment [1] (setting [5]), 10.4%. The Potency entry in the experiment with astro was “inactive”.

For `CC(CNC(=O)c1cccnc1)NC(=O)c1cccnc1` (stereo not given), the activity, negative = cell killing in experiment [1] (setting [2]) is -10.6%; in experiment [1] (setting [3]), -9.97%; in experiment [1] (setting [4]), -56.9%; in experiment [1] (setting [5]), -14.1%. Further, the Potency entry in the experiment on astro was “inactive”.

For the molecule `CC(=O)Nc1ccc(OC(C)=O)cc1`, the activity, negative = cell killing in experiment [1] (setting [2]) was -2.78%; in experiment [1] (setting [3]) it was 2.27%; in experiment [1] (setting [4]), -21%; in experiment [1] (setting [5]), -27.8%. In addition, the Potency entry in the experiment with astro is “inactive”.

With `NC(=O)C1c2ccccc2CCc2ccccc21`, the activity, negative = cell killing was 4.21% in experiment [1] (setting [2]), -18.6% in experiment [1] (setting [3]), -34% in experiment [1] (setting [4]) and -17.6% in experiment [1] (setting [5]). Also, the Potency result in the experiment with astro was “inactive”.

Consider `C[C@H](N)C(=O)N[C@@H](C)P(=O)(O)O`, for which the activity, negative = cell killing in experiment [1] (setting [2]) is -6.14%; in experiment [1] (setting [3]) it was -11.2%; in experiment [1] (setting [4]) it was -15.6%; in experiment [1] (setting [5]), -19.1%. For the same molecule, in the experiment on astro, the Potency entry is “inactive”.

Regarding `CO[C@H]1C[C@H](O[C@H]2[C@H](C)[C@@H](O[C@@H]3O[C@H](C)C[C@H](N(C)C)[C@H]3O)[C@@H](C)C[C@]3(CO3)C(=O)[C@H](C)[C@@H](O)[C@@H](C)[C@@H](C)OC(=O)[C@@H]2C)O[C@@H](C)[C@@H]1O`, the activity, negative = cell killing in experiment [1] (setting [6]) was -8.16%; in experiment [1] (setting [7]), -0.194%; in experiment [1] (setting [8]), -29.4%; in experiment [1] (setting [9]), -24%. The Potency result with astro was “inactive”.

With `Cn1c(O)c(N=NC(N)=S)c2ccccc21`, the activity, negative = cell killing in experiment [1] (setting [2]) was -22.4%; in experiment [1] (setting [3]), -18.5%; in experiment [1] (setting [5]), -19.8%. In addition, in experiment [1] (tumour line A), the Potency was 31.6 µM (active). Further, the Potency entry in the experiment on astro is “inactive”.

In the case of `CCCCCCOC(=O)c1cccnc1`, the activity, negative = cell killing in experiment [1] (setting [2]) is 14.4%; in experiment [1] (setting [3]) it was 7.42%; in experiment [1] (setting [4]), -5.32%; in experiment [1] (setting [5]), 1.85%. Moreover, the Potency result with astro was “inactive”.

For `CC(O)[C@@H]1NC(=O)[C@H](Cc2ccccc2)NC(=O)[C@H](C(C)O)NC(=O)[C@H](CCCCN)NC(=O)[C@H](Cc2c[nH]c3ccccc23)NC(=O)[C@H](Cc2ccccc2)NC(=O)[C@H](Cc2ccccc2)NC(=O)[C@H](CC(N)=O)NC(=O)[C@H](CCCCN)NC(=O)[C@@H](NC(=O)CNC(=O)[C@H](C)N)CSSC[C@@H](C(=O)O)NC(=O)[C@H](CO)NC1=O` (stereo not given in full), the activity, negative = cell killing is -13.9% in experiment [1] (setting [2]), -20.3% in experiment [1] (setting [3]), -21.3% in experiment [1] (setting [4]) and -3.11% in experiment [1] (setting [5]). In addition, the Potency result with astro was “inactive”.

Turning to `C=CCOc1ccc(CC(=O)O)cc1Cl`, the activity, negative = cell killing in experiment [1] (setting [2]) was 0.88%; in experiment [1] (setting [3]), 1.11%; in experiment [1] (setting [4]) it was -23%; in experiment [1] (setting [5]), 0.211%. Moreover, the Potency result with astro was “inactive”.

As to `O=C(O)[C@H]1C(=CCO)O[C@H]2CC(=O)N12`, the activity, negative = cell killing is -8.67% in experiment [1] (setting [2]), -21.6% in experiment [1] (setting [3]), -18.4% in experiment [1] (setting [4]) and -12.5% in experiment [1] (setting [5]). Also, the Potency result in the experiment with astro was “inactive”.

With `CC(=O)[C@@]1(O)CC[C@H]2[C@@H]3C=C(Cl)C4=CC(=O)[C@@H]5C[C@@H]5[C@]4(C)[C@H]3CC[C@@]21C`, the activity, negative = cell killing in experiment [1] (setting [2]) was -14.4%; in experiment [1] (setting [3]), -9.17%; in experiment [1] (setting [4]) it was -35.1%; in experiment [1] (setting [5]) it was -13.6%. The Potency result with astro was “inactive”.

On to `CCCOc1cc(N)ccc1C(=O)OCCN(CC)CC`, for which the activity, negative = cell killing is 3.99% in experiment [1] (setting [6]), -3.15% in experiment [1] (setting [7]), -24.1% in experiment [1] (setting [8]) and 3.16% in experiment [1] (setting [9]). Moreover, the Potency entry in the experiment on astro was “inactive”.

Turning to `O[C@@H]([C@H](O)[C@H](O)CBr)[C@H](O)CBr`, the activity, negative = cell killing is -6.4% in experiment [1] (setting [2]), -10.8% in experiment [1] (setting [3]), -25.7% in experiment [1] (setting [4]) and 4.72% in experiment [1] (setting [5]). In addition, the Potency result in the experiment with astro is “inactive”.

For `CCC(O)c1ccccc1` (stereo not given), the activity, negative = cell killing in experiment [1] (setting [2]) was -1.17%; in experiment [1] (setting [3]), 0.662%; in experiment [1] (setting [4]) it was -1.63%; in experiment [1] (setting [5]), 4.78%. For the same molecule, the Potency entry in the experiment with astro was “inactive”.

For the molecule `O=C1c2ccccc2CN2C(=O)c3ccccc3CN12`, the activity, negative = cell killing in experiment [1] (setting [2]) is -20.4%; in experiment [1] (setting [3]) it was -5.7%; in experiment [1] (setting [4]), -23.1%; in experiment [1] (setting [5]), -20%. Moreover, in the experiment on astro, the Potency result was “inactive”.

For the molecule `O=C1NC(=O)[C@H]2[C@@H]1[C@@H]1C=C[C@H]2C1`, the activity, negative = cell killing in experiment [1] (setting [2]) was -11.5%; in experiment [1] (setting [3]), -1.45%; in experiment [1] (setting [4]), -23%; in experiment [1] (setting [5]), -6.43%. Moreover, in the experiment with astro, the Potency entry is “inactive”.

Turning to `O=C(O)c1cc(O)c2c(c1)[C@H]([C@H]1c3cc(C(=O)O)cc(O)c3C(=O)c3c(O[C@@H]4O[C@H](CO)[C@@H](O)[C@H](O)[C@H]4O)cccc31)c1cccc(O[C@@H]3O[C@H](CO)[C@@H](O)[C@H](O)[C@H]3O)c1C2=O`, the activity, negative = cell killing in experiment [1] (setting [2]) is -24.5%; in experiment [1] (setting [3]), -3.04%; in experiment [1] (setting [4]) it was -24%; in experiment [1] (setting [5]), -0.084%. The Potency entry with astro is “inactive”.

On to `CN1CCC(OC(=O)C(Oc2ccc(Cl)cc2)Oc2ccc(Cl)cc2)CC1`, for which the activity, negative = cell killing is -23.9% in experiment [1] (setting [2]), -4.4% in experiment [1] (setting [3]), -21% in experiment [1] (setting [4]) and -21% in experiment [1] (setting [5]). Moreover, the Potency entry in the experiment on astro was “inactive”.
